Compound activity as filed in PubChem.
TDP1 cell CPT = qHTS for Inhibitors of human tyrosyl-DNA phosphodiesterase 1 (TDP1): qHTS in cells in presence of CPT | hit rate 12% among 420,000 | chicken DT40 Tdp1-/-;hTDP1 cells + 20 nM CPT, ATP luminescence, 48 h | AID 686979, 2013 | Potency, µM (series often up to 46.2 µM), hits mostly inhibitors; note: nearly all actives have a fitted effect of over 55% in size
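Chicken DT40 Tdp1-/- cells complemented with human TDP1, 400 cells/well, exposed to compounds plus 20 nM camptothecin for at least 48 h at 37 C; viability read as ATP content by CellTiter-Glo luminescence.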
TDP1 cell noCPT = qHTS for Inhibitors of human tyrosyl-DNA phosphodiesterase 1 (TDP1): qHTS in cells in absence of CPT; DT40 Tdp1-/- hTDP1 cells, no CPT, ATP luminescence, 48 h; Potency, µM (doses to about 46.2 µM), actives largely listed as inhibitors; hit rate 15% among 420,000; AID 686978, 2013; note: nearly all actives have a fitted effect of over 55% in size
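No-CPT arm: Tdp1-/-;hTDP1 DT40 cells (400/well) plus compounds, incubated ≥48 hr at 37 °C. Readout CellTiter-Glo luminescence.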
ELG1 repair inh = qHTS screen for small molecules that inhibit ELG1-dependent DNA repair in human embryonic kidney (HEK293T) cells expressing luciferase-tagged ELG1 | HEK293T ELG1-luciferase reporter, luminescence, 16 h; DNA damage induced by 5-fluorouridine | Potency, µM (doses to about 46.1 µM), actives largely listed as inhibitors | hit rate 2.3% among 330,000; note: nearly all actives have a fitted effect of over 55% in size
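DMSO vehicle served as the neutral condition. Each well held 2,000 cells given 5-fluorouridine plus compound; after 16 hr at 37 °C/5% CO2, ONE-Glo was added and luciferase measured 30 min later.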
RORg inh = qHTS for inhibitors of ROR gamma transcriptional activity. Potency, µM (series often up to 53.6 µM), actives largely listed as inhibitors. Nuclear receptor ROR-gamma (Mus musculus), P51450. hit rate 5.4% among 310,000. Drosophila S2 Gal4-RORgamma UAS-luciferase reporter, 20 h; note: nearly all actives have a fitted effect of over 60% in size
Target sequence (P51450 whole entry, looked up, the tested form may be a part): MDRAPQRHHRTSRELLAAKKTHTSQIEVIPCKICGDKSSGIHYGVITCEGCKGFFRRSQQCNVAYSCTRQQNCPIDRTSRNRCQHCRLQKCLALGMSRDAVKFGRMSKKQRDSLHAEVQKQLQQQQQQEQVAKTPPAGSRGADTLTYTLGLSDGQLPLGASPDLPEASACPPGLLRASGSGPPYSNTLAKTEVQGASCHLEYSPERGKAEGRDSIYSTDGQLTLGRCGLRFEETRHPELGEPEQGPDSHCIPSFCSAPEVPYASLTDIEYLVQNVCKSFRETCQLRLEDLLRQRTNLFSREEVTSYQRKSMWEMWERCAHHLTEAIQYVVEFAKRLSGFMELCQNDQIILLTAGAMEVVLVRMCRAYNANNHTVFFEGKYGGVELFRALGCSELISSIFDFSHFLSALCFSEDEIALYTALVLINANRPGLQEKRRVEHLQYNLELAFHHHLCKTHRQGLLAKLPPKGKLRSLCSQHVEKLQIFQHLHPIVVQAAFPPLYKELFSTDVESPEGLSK
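Compounds are pin-transferred onto Drosophila Schneider cells expressing a copper-inducible Gal4–ROR gamma transactivation domain fusion. After 1 hr, copper sulfate is added to 700 uM final; luciferase is read 20 hr later.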
IL-1B inflam inh = qHTS for Inhibitors of Inflammasome Signaling: IL-1-beta AlphaLISA Primary Screen. THP-1 LPS/ATP IL-1B secretion, AlphaLISA, 16 h; active compounds read low. activity change, % at 57.5 µM. hit rate 4.7% among 360,000. AID 743279, 2014; in the data active = activity change below about -50%; inconclusive = mostly about -30% to -49%
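Secreted IL-1B measured by AlphaLISA bead assay after 16 h compound exposure of THP-1 cells; compounds (final up to 57.5 uM) added 1 h before LPS (250 ng/mL) and ATP (1.25 mM) stimulation; lower signal means less secretion.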
Gal4-VP16 FLuc = VP16 counterscreen qHTS for inhibitors of ROR gamma transcriptional activity; Drosophila S2 Gal4-VP16 UAS-luciferase, luminescence, 20 h; Potency, µM (top dose mostly 53.6 µM), usual class: inhibitors; hit rate 3.5% among 310,000;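 note: Gal4-VP16 expression switched on by copper sulfate through the metallothionein promoter; nearly all actives have a fitted effect of over 50% in size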
Hits are given with their value; – = inactive; ? = inconclusive; · = no result shown; ! = not confirmed by another sample; [ ] = remark or other dose. In the library only some 21% were active in any assay of this set; here they are far more common. Unless noted, calls come from the whole dose curve; as a rule, active = well fitted curve in the direction sought with a large enough effect; inconclusive = small, poorly fitted or top-dose-only effect, or another doubt; inactive = no such curve, though single readings can be large; an effect the other way counts as inactive or inconclusive.

SMILES	TDP1 cell CPT	TDP1 cell noCPT	ELG1 repair inh	RORg inh	IL-1B inflam inh	Gal4-VP16 FLuc
O=c1c2ccccc2oc2ccc(NCCCn3ccnc3)cc12	?	?	?	?	-58	–
CCOC(=O)c1ccc(NC(=O)c2nc[nH]c2C(=O)N2CCc3ccccc3C2)cc1	12µM	13µM	?	3.5µM	–	?
COc1cccc(CN(C)C(=O)CCN=C2NS(=O)(=O)c3ccccc32)c1	–	–	?	·	–	·
CC1=CC(C)(C)Nc2ccc(OC(=O)CN3C(=O)CCC3=O)cc21	2.9µM	2.8µM	?	5.6µM	-101	7.1µM
CN(C)C(=O)N1CCc2ccc([N+](=O)[O-])cc21	–	–	·	·	–	·
Cc1ccc(S(=O)(=O)N2CCCCC2)cc1C(=O)Nc1ncn[nH]1	·	·	–	–	·	–
COc1ccc(CN(C)C(=O)c2ccc(NS(=O)(=O)c3ccc(F)cc3)cc2)c(OC)c1	–	–	–	–	–	–
COc1ccc(-c2ccc(SCC(=O)c3ccccc3)nn2)cc1OC	?	13µM	?	–	–	–
CC(=O)c1cccc(OCC(=O)Nc2ccccc2N2CCOCC2)c1	18µM	?	?	·	?	·
Cc1c(C(=O)NCc2ccc3c(c2)OCCO3)sc(=O)n1Cc1ccc(S(=O)(=O)N(C)C)cc1	18µM	15µM	·	·	–	·
O=C(NNC(=O)c1cc(-c2ccc(Cl)c(Cl)c2)nc2ccccc12)Nc1ccccc1	15µM	?	–	–	?	?
CCCC1(C)Nc2ccccc2-c2nc3ccccc3n21 (stereo not given)	?	?	?	–	–	–
CCCNC(=O)C1(C)CCCN(CC(=O)c2ccccc2OC)C1 (stereo not given)	–	–	·	·	–	·
Cc1ccc(C)c(C(=O)COC(=O)c2cc([N+](=O)[O-])ccc2N2CCOCC2)c1	?	?	–	·	–	·
COc1cccc(C(c2sc3nc(-c4ccco4)nn3c2O)N2CCC(C)CC2)c1 (stereo not given)	–	–	·	·	·	·
CSc1nc(N2CCN(c3ccccc3)CC2)cc(N2CCN(c3ccccc3)CC2)n1	–	–	–	–	–	–
CC1Sc2ccc(S(=O)(=O)CCC(=O)NC3CCCCC3C)cc2NC1=O (stereo not given)	?	–	–	–	–	–
O=C(COC(=O)c1cnc(Cl)c(Cl)c1)NC1CCCC1	–	–	·	·	?	·
CCCCC(=O)NC(c1ccc(OC)cc1)c1ccc2cccnc2c1O (stereo not given)	5.8µM	9.2µM	·	·	–	·
COc1ccc(C(=O)Nc2cccc(/C(C)=N\NC(=O)c3ccoc3C)c2)cc1OC	?	?	?	·	-50	·
c1cc2c3c(cccc3c1)NC1(CCCC1)N2	?	–	·	·	–	·
O=c1[nH]c(=O)n(Cc2ccco2)c2c1C(C(F)(F)F)(C(F)(F)F)N=C(C1CCCCC1)N2	?	–	–	–	–	–[0.365 µM]
CCCCCCCC(=O)OCCOC(=O)CCCCCCC	·	·	·	–	·	–
COc1ccc(C(=O)NC(=S)N2CCOCC2)cc1OC	–	–	–	11.2µM	–	?
COc1ccc(C(=O)/C=C/c2ccc(F)cc2)c(OC(=O)c2ccc([N+](=O)[O-])cc2)c1	?	20.6µM	?	?	-94.2	–[0.365 µM]
SMILES	TDP1 cell CPT	TDP1 cell noCPT	ELG1 repair inh	RORg inh	IL-1B inflam inh	Gal4-VP16 FLuc
Cc1ccc(NS(=O)(=O)c2ccc(-n3cccn3)cc2)c(Br)c1	18µM!	16µM	·	·	–	·
CCCNc1ncnc2onc(C)c12	–	?	–	–	–	–
CCC(=O)Nc1nnc(S(=O)(=O)N(C)c2cc(C)cc(C)c2)s1	–	–	–	–	–	–
COC(=O)c1ccc(/C=C/c2ccc3cccc(OC)c3n2)cc1	?	?	?	–	–	–
O=C(NCCc1ccccc1)C(=O)NCC(c1cccnc1)N1CCN(c2ccc(F)cc2)CC1 (stereo not given)	15µM	10µM	·	·	·	·
COC(=O)[C@@]12C[C@@H](CC(=O)N3CCN(C(=O)C4CC4)CC3)C(=O)N(Cc3ccc4c(c3)OCO4)C1=CCC(C)(C)C2	?	16µM	·	·	–	·
Cc1ccc(SCc2nc(-c3ccc(C(=O)NCc4ccccc4Cl)cc3)oc2C)cc1	8.2µM	9.2µM	·	·	·	·
CC(=O)Nc1ccc(N(CC(=O)NC2CCCCC2)C(=O)Cn2nnc(-c3ccccc3)n2)cc1	–	–	–	–	–	–
CC(C)(C)c1ccc(-c2nc3cc(NC(=O)c4cccc(Br)c4)ccc3o2)cc1	?	4.61µM	·	·	·	·
CCOc1ccc(NC(=S)NC(C)CCc2ccccc2)cc1 (stereo not given)	–	–	?	2.5µM	–	7.1µM
Cc1nc2ccc(NC(=O)Nc3ccnc4cccnc34)cc2o1	?	21.1µM	·	–	·	–
CCC(C)NS(=O)(=O)c1ccc(S(=O)(=O)N2CC=C(c3ccc(F)cc3)CC2)cc1 (stereo not given)	16µM	18µM	–	?	–	?
CC(=O)Nc1ccc(S(=O)(=O)N2CCN=C2SCc2ccc(F)cc2)cc1	18µM	26µM	2.9µM	–	–	?
O=C(NCCc1ccncc1)c1cnn(-c2ncc3c(n2)-c2ccccc2CCC3)c1C1CC1	–[9.04 µM]	?	·	·	·	·
CCc1ccc(NC(=O)Cn2nnc(C(=O)Nc3ccc(F)cc3)c2N)cc1	–	–	·	·	·	·
COC(=O)C1=C(C)NC(C)=C(C(=O)OC)C1c1cc2cc(C)ccc2[nH]c1=O	–	–	–	–	–	–
CCCn1c(=O)c2ccccc2n2c(SCC(=O)NCc3cccs3)nnc12	?	14.6µM	–	–	–	–
CCc1nc2c(OCC(=O)N3CCOCC3)cccn2c1N(C)C(=O)COc1ccccc1	–	–	·	·	–	·
O=C(c1ccco1)N1CCC2(CC1)CN(C(c1ccccc1)c1ccccc1)C2	?	14.6µM	·	?	·	–
CCOC(=O)c1sc2nc(C)nc(SC(C)C(=O)N(C)c3ccccc3)c2c1C (stereo not given)	?	?	?	·	–	·
Cc1cc(Cl)ccc1Oc1ccccc1C(=O)CC#N	–	–	?	?	–	–
COc1ccc2nc(NN=C(C)c3ccccn3)cc(C)c2c1	1.6µM	2.9µM	·	·	-102	·
